# In ChEMBL document CHEMBL4513146, “CO-ADD screening of Karazin Kharkiv National University (Ukraine) compounds”:
# Measured potencies and affinities stand elsewhere.
# System: Klebsiella pneumoniae
# Conditions: Concentration 32 ug.mL-1;; ASSAY_TEST Inhibition of Bacterial Growth; detection method Absorption (OD600); MEDIA CAMHB; plate type 384well; NBS; CORNING #3640; time 18 hr
row,Structure (SMILES),Inhibition [%]
1,Cc1ccc(NC(=O)CSc2nc3ccccc3n3c(C(C)C)nnc23)cc1Cl,1.48
2,COC(=O)c1cccc(NC(=O)Cn2nc3ccc(-c4ccc(C)c(C)c4)nn3c2=O)c1,6.94
3,Cc1ccc(Oc2nccn3c(=O)n(CC(=O)Nc4ccc(C)cc4Cl)nc23)cc1,4.57
4,COc1ccc(Cl)cc1NC(=O)Cn1nc2c(Sc3ccc(C)cc3C)nccn2c1=O,5.33
5,Cc1cc(C)cc(Nc2nc(C)cc3nn(CC(=O)N(C)c4cccc(C)c4)c(=O)n23)c1,7.61
6,Cc1ccc(C)c(-c2cc3c4nnc(CCC(=O)NCCc5ccc(Cl)cc5)n4ccn3n2)c1,12.88
7,COc1ccccc1-n1ccn2c(SCc3cc(C)ccc3C)nnc2c1=O,16.48
8,CC(C)c1nnc2c(SCC(=O)Nc3ccc4c(c3)OCO4)nc3ccccc3n12,4.73
9,Cc1ccc(C)c(NC(=O)Cn2nc3cc(C)nc(Nc4ccc(F)cc4)n3c2=O)c1,5.73
10,Cc1cccc(C)c1NC(=O)Cn1nc2c(N3CCSCC3)nc3ccccc3n2c1=O,7.3
11,COc1ccc(NC(=O)Cn2nc3ccc(-c4ccccc4)nn3c2=O)cc1Cl,-6.25
12,CCOC(=O)c1ccc(NC(=O)Cn2nc3c4cc(-c5ccc(Cl)cc5)nn4ccn3c2=O)cc1,8.16
13,Cc1ccc(NC(=O)CSc2nc3ccccc3n3c(C)nnc23)cc1C,-6.18
14,CCc1nnc2c(S(=O)(=O)N(Cc3ccc(F)cc3)c3cccc(Cl)c3)cccn12,0.19
15,COc1cccc(-n2ccn3c(SCC(=O)c4c(C)[nH]c5ccccc45)nnc3c2=O)c1,9.67
16,CCc1nnc2c(S(=O)(=O)N(Cc3cccc(C)c3)c3ccc(Cl)cc3)cccn12,3.49
17,Cc1nnc2ccc(S(=O)(=O)N(Cc3cccc(F)c3)c3ccc(F)c(F)c3)cn12,2.49
18,COC(=O)c1ccc(NC(=O)Cn2nc3nc(N4CCCCCC4)ccn3c2=O)cc1,12.29
19,COc1ccc(OC)c(NC(=O)Cn2nc3c4cc(-c5ccc(Cl)cc5)nn4ccn3c2=O)c1,3.06
20,Cc1nnc2ccc(S(=O)(=O)N(Cc3ccccc3Cl)c3ccc(F)cc3)cn12,0.63
21,CCCn1c(=O)c2sccc2n2c(CCC(=O)NC(C)C34CC5CC(CC(C5)C3)C4)nnc12 (centres undefined),1.34
22,COc1ccc(NC(=O)Cn2nc3c4cc(-c5ccc(C)cc5)nn4ccn3c2=O)cc1Cl,-5.12
23,CC(C)c1nnc2c(=O)n(CC(=O)Nc3ccc(Cl)cc3)c3ccccc3n12,16.79
24,Cc1ccc(Oc2nc3ccccc3n3c(=O)n(CC(=O)Nc4ccccc4C(F)(F)F)nc23)cc1,13.52
25,O=C(Cn1nc2c3sc(N4CCCC4)nc3ncn2c1=O)Nc1ccc(F)c(Cl)c1,20.21

# System: Candida albicans
# Conditions: Concentration 32 ug.mL-1; ASSAY_TEST Inhibition of Fungal Growth; detection method Absorption (OD530)
row,Structure (SMILES),Inhibition [%]
1,O=C(Cn1nc2ccc(SCc3ccc(Cl)cc3)nn2c1=O)Nc1ccccc1C(F)(F)F,1.76
2,COC(=O)c1sccc1NC(=O)Cn1nc2c(Oc3ccc(C)cc3)nc3ccccc3n2c1=O,3.6
3,COC(=O)c1ccc(NC(=O)CSc2nc3ccccc3n3c(C(C)C)nnc23)cc1,4.43
4,CCc1ccccc1Sc1nccn2c(=O)n(CC(=O)Nc3cc(C)ccc3C)nc12,1.62
5,COc1ccc(-c2cc3c4nn(CC(=O)Nc5cc(C)ccc5C)c(=O)n4ccn3n2)cc1,0.97
6,O=C(Cn1nc2ccc(Sc3cccc(F)c3)nn2c1=O)NCc1ccc(C(F)(F)F)cc1,1.44
7,O=c1c2nn(Cc3ccc(F)cc3)c(=O)n2ccn1-c1ccccc1,2.87
8,CC(=O)c1ccc(NC(=O)Cn2nc3c(SC4CCCCC4)nccn3c2=O)cc1,0.5
9,CCCCn1c(=O)c2sccc2n2c(=O)n(CC(=O)N3CCC(Cc4ccccc4)CC3)nc12,-1.21
10,Cc1nnc2c(S(=O)(=O)N(Cc3ccccc3F)c3cc(F)cc(F)c3)cccn12,0.25
11,CC(C)c1ccc(N(Cc2cccc(Cl)c2)S(=O)(=O)c2cccn3cnnc23)cc1,3.48
12,CC(C)c1ccc(N(Cc2ccccc2F)S(=O)(=O)c2cccn3cnnc23)cc1,-0.83
13,O=C(Cn1nc2c(Sc3cccc(F)c3)nccn2c1=O)N1CCN(c2ccccc2)CC1,0.68
14,COc1cccc(Sc2nc3ccccc3n3c(=O)n(CC(=O)N4CCCc5ccccc54)nc23)c1,0.71
15,Cc1ccc(NC(=O)CSc2nc3ccccc3n3c(C(C)C)nnc23)cc1Cl,-0.39
16,COC(=O)c1cccc(NC(=O)Cn2nc3ccc(-c4ccc(C)c(C)c4)nn3c2=O)c1,2
17,Cc1ccc(Oc2nccn3c(=O)n(CC(=O)Nc4ccc(C)cc4Cl)nc23)cc1,3.92
18,COc1ccc(Cl)cc1NC(=O)Cn1nc2c(Sc3ccc(C)cc3C)nccn2c1=O,2.63
19,Cc1cc(C)cc(Nc2nc(C)cc3nn(CC(=O)N(C)c4cccc(C)c4)c(=O)n23)c1,2.11
20,Cc1ccc(C)c(-c2cc3c4nnc(CCC(=O)NCCc5ccc(Cl)cc5)n4ccn3n2)c1,1.56

row,Structure (SMILES),Inhibition [%]
1,COc1ccccc1-n1ccn2c(SCc3cc(C)ccc3C)nnc2c1=O,0.1
2,CC(C)c1nnc2c(SCC(=O)Nc3ccc4c(c3)OCO4)nc3ccccc3n12,-0.7
3,Cc1ccc(C)c(NC(=O)Cn2nc3cc(C)nc(Nc4ccc(F)cc4)n3c2=O)c1,2.17
4,Cc1cccc(C)c1NC(=O)Cn1nc2c(N3CCSCC3)nc3ccccc3n2c1=O,2.93
5,COc1ccc(NC(=O)Cn2nc3ccc(-c4ccccc4)nn3c2=O)cc1Cl,19.43
6,CCOC(=O)c1ccc(NC(=O)Cn2nc3c4cc(-c5ccc(Cl)cc5)nn4ccn3c2=O)cc1,4.56
7,Cc1ccc(NC(=O)CSc2nc3ccccc3n3c(C)nnc23)cc1C,44.31
8,CCc1nnc2c(S(=O)(=O)N(Cc3ccc(F)cc3)c3cccc(Cl)c3)cccn12,5.46
9,COc1cccc(-n2ccn3c(SCC(=O)c4c(C)[nH]c5ccccc45)nnc3c2=O)c1,3.81
10,CCc1nnc2c(S(=O)(=O)N(Cc3cccc(C)c3)c3ccc(Cl)cc3)cccn12,0.59
11,Cc1nnc2ccc(S(=O)(=O)N(Cc3cccc(F)c3)c3ccc(F)c(F)c3)cn12,1.97
12,COC(=O)c1ccc(NC(=O)Cn2nc3nc(N4CCCCCC4)ccn3c2=O)cc1,5.24
13,COc1ccc(OC)c(NC(=O)Cn2nc3c4cc(-c5ccc(Cl)cc5)nn4ccn3c2=O)c1,-0.3
14,Cc1nnc2ccc(S(=O)(=O)N(Cc3ccccc3Cl)c3ccc(F)cc3)cn12,5.22
15,CCCn1c(=O)c2sccc2n2c(CCC(=O)NC(C)C34CC5CC(CC(C5)C3)C4)nnc12 (centres undefined),7.2
16,COc1ccc(NC(=O)Cn2nc3c4cc(-c5ccc(C)cc5)nn4ccn3c2=O)cc1Cl,9.96
17,CC(C)c1nnc2c(=O)n(CC(=O)Nc3ccc(Cl)cc3)c3ccccc3n12,3.6
18,Cc1ccc(Oc2nc3ccccc3n3c(=O)n(CC(=O)Nc4ccccc4C(F)(F)F)nc23)cc1,1.1
19,O=C(Cn1nc2c3sc(N4CCCC4)nc3ncn2c1=O)Nc1ccc(F)c(Cl)c1,4.41
